Shown are actives, neighbours in structure and some others; about 2.8% of the full set was active somewhere.
HepG2 tox-1 = kills HepG2 cells in TGF-b inhibitor counter-screen; HepG2 CAGA-GFP viability, ATP luminescence, 18 h; Potency, µM (doses to about 46.1 µM), inactives show top-dose activity change, negative = cytotoxicity, usual class: cytotoxic; 0.76% of 410,000 active; AID 588856
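CellTiter-Glo luminescence gave cytotoxicity after 18 hours at 37 degrees C. The cells were HepG2 CAGA-GFP in 1% FBS DMEM, stimulated with 500 pg/mL TGF-beta after compound addition. %Activity was normalised to no-cell wells (complete cell-killing) and DMSO (no toxicity), and curves were fitted and classified.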
TGFb inhibitor = inhibitors of TGF-b signaling; 1.2% of 410,000 active; HepG2 CAGA-GFP TGF-b/SMAD3 reporter, GFP fluorescence, 18 h; TGF-beta stimulated, 500 pg/mL final; Potency, µM (series often up to 46.1 µM), for the others: at the highest dose activity, negative = inhibition, most hits filed as inhibitors; note: % is set by controls: 0 for no effect and ±100 for the full control effect; nearly all actives have a fitted effect of over 65% in size
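Inhibition of TGF-beta-driven CAGA-GFP reporter expression in HEPG2 cells is measured by cellular GFP fluorescence after 18 h stimulation with 500 pg/mL recombinant TGF-beta in 1% FBS medium at 37 degrees C.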
HttQ103 aggreg = reduces HttQ103-GFP aggregates in PC12 cells. PC12 HttQ103-GFP aggregates, Acumen cytometry, 40 h. Potency, µM (titrated, usually from 46.1 µM), for the others: top-dose activity change, negative = inhibition, most hits filed as inhibitors. 1.1% of 220,000 active. AID 1688; note: % is set by controls: 0 for no effect and ±100 for the full control effect; nearly all actives have a fitted effect of over 60% in size
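PC12 cells stably carrying ecdysone-inducible HTT exon 1 Q103–GFP were induced with tebufenozide (100 nM final) and treated with library compounds in titration. GFP aggregates in lysates were counted by laser scanning cytometry.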
HTT ATP protect = Huntington cell model cytoprotection by ATP luminescence; PC12 HTT-Q103 induced, cytoprotection, ATP luminescence, 40 h; Potency, µM (titrated, usually from 56.4 µM), without a hit: cytoprotection (ATP increase), usual class: activators; 0.14% of 230,000 active; note: % of control where 0% means no effect; nearly all actives have a fitted effect of over 45% in size
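Huntington model: PC12 line, ecdysone-inducible HTTQ103 exon1–GFP, tebufenozide 100 nM. Test articles in a dose series. Endpoint luminescence from cellular ATP.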
S2 tox = viability counter-screen for ATXN expression inhibitors | S2 cells (HEK-293 line with an ATXN2-luciferase reporter) viability, CellTiter-Fluor protease fluorescence, 24 h | Potency, µM (highest dose often 56.7 µM), usual class: cytotoxic | 0.49% of 400,000 active | AID 651635; note: nearly all actives have a fitted effect of over 40% in size
ATXN2 expr inh = ATXN2 expression inhibition; 0.72% of 360,000 active; HEK-293 ATXN2-luciferase reporter, luminescence, 24 h; Potency, µM (top dose mostly 57 µM), for the others: at the top dose activity change, negative = inhibition, actives largely listed as inhibitors; note: % is set by controls: 0 for no effect and ±100 for the full control effect; nearly all actives have a fitted effect of over 55% in size
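qHTS (up to 57 uM final) was run with 24 h compound exposure of reporter cells at 37 °C. Each well was multiplexed: SteadyGlo luminescence measured ATXN2-luciferase expression after a fluorogenic Gly-Phe-AFC viability readout (25 uM final).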
TGFb CAGA inh = TGF-b pathway inhibition, cherry-pick retest; AID 720534; HepG2 CAGA-GFP TGF-b reporter, GFP fluorescence, 18 h; cells stimulated with TGF-beta, 500 pg/mL; 63% of 1,600 active; Potency, µM (top dose mostly 46.1 µM), without a hit: top-dose activity, negative = inhibition, most hits filed as inhibitors; shares compounds with TGFb inhibitor; note: % is set by controls: 0 for no effect and ±100 for the full control effect; nearly all actives have a fitted effect of over 65% in size
HepG2 tox-2 = toxic to HepG2 cells in TGF-b counterscreen; shares compounds with TGFb inhibitor; HepG2 CAGA-GFP viability, ATP luminescence, 18 h; cells stimulated with TGF-beta, 500 pg/mL; Potency, µM (titrated, usually from 46.1 µM), without a hit: at the top dose activity, negative = cytotoxicity, most hits filed as inhibitors; 27% of 1,600 active; note: % is set by controls: 0 for no effect and ±100 for the full control effect; nearly all actives have a fitted effect of over 70% in size
CCL64 TGFb inh = TGF-b inhibition, CCL64 orthogonal assay | shares compounds with TGFb inhibitor | Potency, µM (series often up to 46.1 µM), without a hit: at the top dose activity, negative = inhibition, hits mostly inhibitors | CCL64 CAGA-GFP reporter, TGF-b stimulated, GFP fluorescence, 18 h | 41% of 1,600 active; note: nearly all actives have a fitted effect of over 65% in size
COP TGFb inh = blocks TGF-b signaling in HepG2 COP reporter. HepG2 COP-GFP TGF-b reporter, GFP fluorescence, 18 h; cells stimulated by added recombinant TGF-beta. Potency, µM (highest dose often 46.1 µM), for the others: top-dose activity, negative = inhibition, hits mostly inhibitors. 3% of 1,600 active. shares compounds with TGFb inhibitor; note: nearly all actives have a fitted effect of over 70% in size
Active calls of the source: *; [ ] = another dose, or the depositor's remark. Calls come from the whole dose curve; as a rule, active = well fitted curve in the direction sought with a large enough effect; inconclusive = small, poorly fitted or top-dose-only effect, or another doubt; inactive = no such curve, though single readings can be large; an effect the other way counts as inactive or inconclusive. Potency is the fitted concentration of half-maximal effect.

NC(Cc1ccc(C(F)(F)F)cc1)c1csc(Nc2ncccn2)n1 (stereo unspecified) was read as HepG2 tox-1 -30%, TGFb inhibitor 21%, S2 tox inconclusive and ATXN2 expr inh -28%.
CN(C)c1ccc(/C=C/c2ccnc3ccccc23)cc1 was read as HepG2 tox-1 -34% and TGFb inhibitor 0%.
Cc1c(CC(=O)NCCCCCC(=O)O)c(=O)oc2cc3c(cc12)CCC(C)(C)O3 was read as HepG2 tox-1 -3%, TGFb inhibitor 6%, S2 tox inactive and ATXN2 expr inh 2%.
Screening CCOc1cc(CNCCSc2nnnn2C)cc(Br)c1OCc1ccccc1F returned HepG2 tox-1 -52%, TGFb inhibitor inconclusive, HttQ103 aggreg -25%, HTT ATP protect -30%, S2 tox inconclusive and ATXN2 expr inh -23%.
Cc1ccc(Cc2c(-c3ccc(Cl)cc3)nc3cc(C)c(Br)c(C)n23)cc1 was read as HepG2 tox-1 -21%, TGFb inhibitor 11µM*, S2 tox inactive, ATXN2 expr inh 5%, TGFb CAGA inh 21µM*, HepG2 tox-2 -24%, CCL64 TGFb inh -18% and COP TGFb inh -7%.
Screening CCOc1cc(/C=C\[N+](=O)[O-])ccc1OCC(=O)Nc1ccccc1C returned HepG2 tox-1 8.9µM*, TGFb inhibitor 7.9µM*, HttQ103 aggreg 12%, HTT ATP protect -3%, S2 tox inconclusive, TGFb CAGA inh 2.9µM*, HepG2 tox-2 8.2µM*, CCL64 TGFb inh 2.9µM* and COP TGFb inh inconclusive.
Screening O=C1/C(=C/c2ccccc2[N+](=O)[O-])COc2ccccc21 returned HepG2 tox-1 -23%, TGFb inhibitor 7.9µM*, HttQ103 aggreg inconclusive, HTT ATP protect inconclusive, S2 tox 24µM*, ATXN2 expr inh 21µM*, TGFb CAGA inh 2.1µM*, HepG2 tox-2 10µM*, CCL64 TGFb inh 2.3µM* and COP TGFb inh 4%.
`COc1ccc2nc3c(cc2c1)Cc1ccccc1-3` gave HTT ATP protect -119%.
Screening O=C(CN1CCN(C(=O)C2CCN(C(=O)/C=C/c3ccccc3)CC2)CC1)Nc1ccc(F)cc1 returned HepG2 tox-1 -26%, TGFb inhibitor -90%, S2 tox inactive, ATXN2 expr inh 7%, TGFb CAGA inh -24%, HepG2 tox-2 -1%, CCL64 TGFb inh -2% and COP TGFb inh 3%.
O=C(c1ccc(Cl)cc1)C(CN1CCCC1)c1ccccc1 (stereo unspecified) was read as HepG2 tox-1 -115%, TGFb inhibitor 7.9µM*, TGFb CAGA inh 3.7µM*, HepG2 tox-2 8.2µM*, CCL64 TGFb inh 2.6µM* and COP TGFb inh inconclusive.
Cc1ccc(S(=O)(=O)N2CCN(C(=O)c3ccccc3Cc3ccccc3)CC2)c(C)c1 was read as HepG2 tox-1 -13%, TGFb inhibitor 11µM*, S2 tox inactive, ATXN2 expr inh -31%, TGFb CAGA inh 16µM*, HepG2 tox-2 inconclusive, CCL64 TGFb inh inconclusive and COP TGFb inh 16%.
Screening O=[N+]([O-])c1cccc2c(N3CCCC3)ccnc12 returned HepG2 tox-1 5.6µM*, TGFb inhibitor 7.1µM*, HttQ103 aggreg inconclusive, HTT ATP protect -7%[10 µM], S2 tox inactive, ATXN2 expr inh inconclusive, TGFb CAGA inh 7.3µM*, HepG2 tox-2 16µM*, CCL64 TGFb inh inconclusive and COP TGFb inh inconclusive.
For O=C(CSc1ccccc1)N1CCN(C(=O)c2ccco2)CC1 the results were HepG2 tox-1 4%, TGFb inhibitor -17%, HttQ103 aggreg -12%, HTT ATP protect 8% and ATXN2 expr inh 2%.
O=[N+]([O-])c1cc2no[n+]([O-])c2cc1N1CCCCC1 was read as HepG2 tox-1 5%, TGFb inhibitor 2.8µM*, S2 tox 5.3µM*, ATXN2 expr inh 9.5µM*, TGFb CAGA inh 1.6µM*, HepG2 tox-2 6.5µM*, CCL64 TGFb inh 3.7µM* and COP TGFb inh inconclusive.
CN(Cc1cnc2nc(N)nc(N)c2n1)c1ccc(C(=O)NC(CCC(=O)O)C(=O)O)c2ccccc12 (stereo unspecified) was read as HepG2 tox-1 -61%, TGFb inhibitor -21%, S2 tox inactive and ATXN2 expr inh inconclusive.
C=CCNC(=S)N/N=C(\C)c1ccccn1 was read as HepG2 tox-1 -26%, TGFb inhibitor 2.8µM*, HttQ103 aggreg 3.5µM*, HTT ATP protect -61%[10 µM], ATXN2 expr inh -91%, TGFb CAGA inh 10µM*, HepG2 tox-2 inconclusive, CCL64 TGFb inh 1.3µM* and COP TGFb inh -4%.
`Nc1ncnc2c1ncn2[C@@H]1O[C@@H](COP(=O)(O)OP(=O)(O)OP(=O)(O)OP(=O)(O)OC[C@@H]2O[C@@H](n3cnc4c(N)ncnc43)[C@@H](O)[C@H]2O)[C@H](O)[C@@H]1O` gave HTT ATP protect -16%[1.9 µM].
For O=C1C(Nc2ccccc2)=C/C(=N/S(=O)(=O)c2cccs2)c2ccccc21 the results were HepG2 tox-1 3.5µM*, TGFb inhibitor 4µM*, HttQ103 aggreg 6.3µM*, HTT ATP protect -94%[10 µM], ATXN2 expr inh 7.9µM*, TGFb CAGA inh 2.6µM*, HepG2 tox-2 2.6µM*, CCL64 TGFb inh 3.3µM* and COP TGFb inh inconclusive.

Compound activity: PubChem, National Center for Advancing Translational Sciences (NCATS)
